An excerpt weighted towards active compounds, which were near 9.8% of everything screened.
HTT cytoprotect: Huntington cell model cytoprotection by ATP luminescence | AID 1471 | 230,000 tested, 0.14% active | Potency, µM (top dose mostly 56.4 µM), for inactives: cytoprotection (ATP increase), usual class: activators | PC12 HTT-Q103 induced, cytoprotection, ATP luminescence, 40 h; active means well fitted curve in the direction sought with a large enough effect; inconclusive means small, poorly fitted or top-dose-only effect, or another doubt; inactive means no such curve, though single readings can be large; an effect the other way counts as inactive or inconclusive; further: potency means the concentration at half of the fitted maximal effect; % of control where 0% means no effect; nearly all actives have a fitted effect of over 45% in size
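Rat PC12, Q103 Htt exon1-GFP fusion, ecdysone promoter; tebufenozide inducer 100 nM final; compound titration; qHTS, 1500 cells/well; ATPlite luminescent read.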
HttQ103 aggreg: inhibitors of mutant huntingtin aggregate formation in PC12 cells; PC12 HttQ103-GFP aggregates, Acumen cytometry, 40 h; Potency, µM (top dose mostly 46.1 µM), for the others: top-dose activity change, negative = inhibition, most hits filed as inhibitors; 220,000 tested, 1.1% active; AID 1688; active means well fitted curve in the direction sought with a large enough effect; inconclusive means small, poorly fitted or top-dose-only effect, or another doubt; inactive means no such curve, though single readings can be large; an effect the other way counts as inactive or inconclusive; further: potency means the concentration at half of the fitted maximal effect; on the % scale 0 is the no-effect control and ±100 the full control effect; nearly all actives have a fitted effect of over 60% in size
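PC12 cells with ecdysone-inducible HTT exon1 Q103-GFP, induced by 100 nM tebufenozide, given compounds in a concentration series. GFP aggregates (1–25 um, 6 SD above background) counted in lysates by laser-scanning cytometry, 488 nm excitation.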
JMJD2E inh: blocks human JMJD2E demethylase activity; B2RXH2; JMJD2E catalytic domain, FDH-coupled NADH fluorescence (FDH is formaldehyde dehydrogenase); Potency, µM (series often up to 57.1 µM), without a hit: top-dose activity change, negative = inhibition, most hits filed as inhibitors; 230,000 tested, 1.6% active; AID 2147;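 further: potency means the concentration at half of the fitted maximal effect; 0% = wells with enzyme and -100% = buffer wells without enzyme; nearly all actives have a fitted effect of over 50% in size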
Target sequence (B2RXH2 1-337 limits assumed): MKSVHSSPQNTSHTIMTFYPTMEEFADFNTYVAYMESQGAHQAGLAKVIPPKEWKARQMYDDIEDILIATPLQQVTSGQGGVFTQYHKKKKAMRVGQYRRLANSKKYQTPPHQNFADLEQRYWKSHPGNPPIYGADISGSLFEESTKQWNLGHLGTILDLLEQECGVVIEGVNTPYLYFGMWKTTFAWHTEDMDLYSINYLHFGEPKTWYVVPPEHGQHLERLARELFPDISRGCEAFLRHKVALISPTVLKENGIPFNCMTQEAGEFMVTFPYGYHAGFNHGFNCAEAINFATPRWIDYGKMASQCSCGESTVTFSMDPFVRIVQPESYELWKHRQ
ALDH1A1 inh: blocks purified human ALDH1A1 activity; Purified ALDH1A1, NADH fluorescence, propionaldehyde substrate; 220,000 tested, 7.3% active; P00352; Potency, µM (doses to about 75.3 µM), inactives show at the top dose activity, negative = inhibition, actives largely listed as inhibitors; AID 1030;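 further: potency means the concentration at half of the fitted maximal effect; plate controls were no enzyme wells and a reference inhibitor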
CBFb-RUNX1 inh: inhibitors of human CBF-beta and RUNX1 interaction | Q01196+Q13951 | Potency, µM (titrated, usually from 59.8 µM), inactives show top-dose activity, negative = inhibition, usual class: inhibitors | AlphaScreen CBFb-His/RUNX1-biotin binding, biochemical | 230,000 tested, under 10 active; active means well fitted curve in the direction sought with a large enough effect; inconclusive means small, poorly fitted or top-dose-only effect, or another doubt; inactive means no such curve, though single readings can be large; an effect the other way counts as inactive or inconclusive; further: % of control where 0% means no effect
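Inhibition was taken as any reduction in AlphaScreen signal from the CBF-beta–RUNX1 pair (His and biotin tags, 30 nM each), measured after compound (15 min) and bead (90 min) incubations at room temperature.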
HPGD block: HPGD (human) dehydrogenase inhibition; P15428; purified HPGD, NADH fluorescence kinetic, PGE2 substrate; Potency, µM, without a hit: at the top dose activity change, negative = inhibition, hits mostly inhibitors; 150,000 tested, 4.3% active; AID 894; further: potency means the concentration at half of the fitted maximal effect; on the % scale 0 is the no-effect control and ±100 the full control effect
Target sequence (P15428 whole entry, looked up): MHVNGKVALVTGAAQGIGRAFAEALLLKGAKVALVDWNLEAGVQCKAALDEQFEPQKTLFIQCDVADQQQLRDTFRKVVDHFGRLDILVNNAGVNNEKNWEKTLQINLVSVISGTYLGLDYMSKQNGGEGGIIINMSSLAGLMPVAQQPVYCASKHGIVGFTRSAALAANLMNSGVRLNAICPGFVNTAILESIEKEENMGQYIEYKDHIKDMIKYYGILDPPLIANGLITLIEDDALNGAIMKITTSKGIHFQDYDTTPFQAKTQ
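20 nM HPGD preincubated 15 min at room temperature with compound in 50 mM Tris-HCl pH 8, 0.01% Tween 20. Started with 1 mM NAD+ and 30 uM prostaglandin E2; NADH fluorescence (360/450 nm) read 5 times over 30-s intervals, last minus first.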
Numbers without * were called inactive; [ ] = dose if it differs, or a comment. Unless noted, the call rests on the fitted dose curve; in most records, active means well fitted inhibition curve with a large enough effect (not every such curve was filed as active); inconclusive means small, poorly fitted or top-dose-only effect, or another doubt; inactive means no such curve, though single readings can be large or run the other way.

CCOC(=O)c1ccc(N2C(=O)C(CC(=O)NC)N(CCc3ccc(OC)c(OC)c3)C2=S)cc1 (stereo not given) was read as HTT cytoprotect -17%[10 µM], HttQ103 aggreg 23%, JMJD2E inh -2%, ALDH1A1 inh inconclusive and CBFb-RUNX1 inh -4%.
For O=C(c1ccc(S(=O)(=O)c2cccc(Cl)c2)c([N+](=O)[O-])c1)N1CCN(c2ccccn2)CC1 the results were HTT cytoprotect -205%, HttQ103 aggreg 11µM*, JMJD2E inh 3%, ALDH1A1 inh -4% and CBFb-RUNX1 inh -18%.
`COc1ccc(-n2cnnc2SCC(=O)c2ccc(S(=O)(=O)N3CCOCC3)cc2)cc1` gave HTT cytoprotect -25%[10 µM], HttQ103 aggreg 3%[9.22 µM], JMJD2E inh -7%, ALDH1A1 inh 1.4µM*, CBFb-RUNX1 inh -19% and HPGD block -12%.
`COCCOC(=O)/C(C#N)=C/c1cn(Cc2ccccc2)nc1-c1cccnc1` gave HTT cytoprotect -12%, HttQ103 aggreg 11%[9.22 µM], JMJD2E inh -5%, ALDH1A1 inh 20µM* and CBFb-RUNX1 inh -1%.
O=C(NCc1n[nH]c(=S)n1-c1ccc(F)cc1)c1ccc(S(=O)(=O)N2CCCC2)cc1 was read as HTT cytoprotect 2%, HttQ103 aggreg 6%, JMJD2E inh -6%, ALDH1A1 inh 16µM*, CBFb-RUNX1 inh 1% and HPGD block -26%.
Screening Cc1ccc(N2CCN(C(=O)N3CCOCC3)CC2)cc1C returned HTT cytoprotect 25%[10 µM], HttQ103 aggreg 12%[9.22 µM], JMJD2E inh 7%, ALDH1A1 inh 0% and CBFb-RUNX1 inh 4%.
Screening CCOC(=O)C1CCN(C(=O)c2sccc2Cl)CC1 returned HTT cytoprotect 3%[10 µM], HttQ103 aggreg 0%[9.22 µM], JMJD2E inh 2% and CBFb-RUNX1 inh 1%.
COc1ccc(-c2c(O)c3cc(O)cc(O)c3oc2=O)cc1 was read as CBFb-RUNX1 inh -9%.
`COc1ccc(/C=C2\CN(Cc3ccccc3)C/C(=C\c3ccc(OC)cc3)C2=O)cc1` gave HTT cytoprotect 38%[10 µM], HttQ103 aggreg -4%, JMJD2E inh inconclusive, ALDH1A1 inh 16µM*, CBFb-RUNX1 inh -3% and HPGD block -14%.
`Cc1ccc(NC(=O)Cn2cccc2)c(Br)c1` gave HTT cytoprotect -3%, HttQ103 aggreg 17%, JMJD2E inh 7%, ALDH1A1 inh -4%, CBFb-RUNX1 inh -7% and HPGD block 14µM*.
Screening Cc1onc(-c2ccccc2)c1C(=O)N1CCCN(C(=O)c2c(-c3ccccc3)noc2C)CC1 returned HTT cytoprotect 19%, HttQ103 aggreg inconclusive, JMJD2E inh -6%, ALDH1A1 inh -1%, CBFb-RUNX1 inh 2% and HPGD block -11%.
Screening CCOC(=O)CCN1C(=O)[C@H]2[C@H]3[C@H](O)[C@H](O)C/C(=N/NC(=O)OCc4ccc(OC)cc4)[C@H]3CC[C@@H]2C1=O returned HTT cytoprotect 5%[10 µM], ALDH1A1 inh -5%[13.5 µM] and CBFb-RUNX1 inh 7%[13.1 µM].
O=C(Nc1cccc(Oc2ccc3c(c2)C(=O)NC3=O)c1)c1ccco1 was read as HTT cytoprotect -4%, HttQ103 aggreg -16%, JMJD2E inh 2%, ALDH1A1 inh 5%, CBFb-RUNX1 inh 8% and HPGD block 20µM*.
`CCN(CC)C(=S)NC(=O)Cc1ccccc1` gave HTT cytoprotect -5%[10 µM], HttQ103 aggreg 6%[9.22 µM], JMJD2E inh 0%, ALDH1A1 inh 5% and CBFb-RUNX1 inh 6%.
For CCOC(=O)CSc1nc2ccccc2n2cnnc12 the results were HTT cytoprotect -12%[0.074 µM], HttQ103 aggreg -4%, JMJD2E inh -2%, ALDH1A1 inh 18µM*, CBFb-RUNX1 inh 8% and HPGD block inconclusive.
For Cc1cccc(N(C(=O)CCC(=O)Nc2nccs2)C(C(=O)NC(C)(C)C)c2ccc(O)cc2)c1 (stereo not given) the results were JMJD2E inh -2%, ALDH1A1 inh 5% and CBFb-RUNX1 inh -1%.
CC1CCN(c2[nH]c(=S)c(C#N)c3c2CCCC3)CC1 was read as HTT cytoprotect 4%, HttQ103 aggreg inconclusive, JMJD2E inh inconclusive, ALDH1A1 inh 10µM*, CBFb-RUNX1 inh -2% and HPGD block 11µM*.
For O=C(Cn1cnc2c(nnn2Cc2ccc(Cl)cc2)c1=O)N1CCCc2ccccc21 the results were HTT cytoprotect -2%[10 µM], HttQ103 aggreg 5%, JMJD2E inh 4%, ALDH1A1 inh 22µM*, CBFb-RUNX1 inh 2% and HPGD block -15%.
Cc1ccc(C)c(Nc2c(F)c(F)c(F)c(F)c2C(=O)O)c1 was read as HTT cytoprotect -28%, HttQ103 aggreg -23%, JMJD2E inh 2%, ALDH1A1 inh 1% and CBFb-RUNX1 inh 2%.
COc1cccc(N2CCN(C3CC(=O)N(c4ccc(F)c(Cl)c4)C3=O)CC2)c1 (stereo not given) was read as HTT cytoprotect -22%[0.074 µM], HttQ103 aggreg 4%, JMJD2E inh -1%, ALDH1A1 inh 3.5µM*, CBFb-RUNX1 inh -10% and HPGD block -28%.
For CCOC(=O)C1C(=O)C=C(c2ccc(C)cc2)CC1c1ccccc1 (stereo not given) the results were HTT cytoprotect -57%, HttQ103 aggreg 21%[9.22 µM], JMJD2E inh -8%, ALDH1A1 inh -10% and CBFb-RUNX1 inh 10%.
CNC(=O)C1CCN(C(=O)c2ccc(-c3ccccc3)cc2)CC1 was read as HTT cytoprotect -11%, HttQ103 aggreg -10%, JMJD2E inh 2%, ALDH1A1 inh inconclusive, CBFb-RUNX1 inh 5% and HPGD block -12%.
For COc1cc(C=O)ccc1OCc1ccc(Cl)nc1 the results were HTT cytoprotect -18%, HttQ103 aggreg 18%, JMJD2E inh -7%, ALDH1A1 inh 5µM* and CBFb-RUNX1 inh 6%.
Screening Cc1c(C(=O)N2CCN(C)CC2)oc2c1C(=O)CC(C)(C)C2 returned HTT cytoprotect -13%[0.074 µM], HttQ103 aggreg -5%, JMJD2E inh 3%, ALDH1A1 inh 22µM*, CBFb-RUNX1 inh 9% and HPGD block -11%.
CCCc1ccc(-c2cc(C(=O)NC3=NCCS3)c3ccccc3n2)cc1 was read as HTT cytoprotect -28%[10 µM], HttQ103 aggreg 4µM*, JMJD2E inh inconclusive, ALDH1A1 inh 2% and CBFb-RUNX1 inh -1%.
For CCOC(=O)/C(=C\c1cccnc1)C(=O)c1cc(C(C)=O)c(Nc2ccccc2)s1 the results were HTT cytoprotect -35%, HttQ103 aggreg inconclusive, JMJD2E inh 0%, ALDH1A1 inh inconclusive, CBFb-RUNX1 inh -3% and HPGD block 20µM*.
Cc1ccc(-n2cc(C(=O)c3ccccc3O)cn2)cc1 was read as HTT cytoprotect -54%, HttQ103 aggreg -13%, JMJD2E inh inconclusive, ALDH1A1 inh inconclusive, CBFb-RUNX1 inh -2% and HPGD block inconclusive.

High-throughput results: PubChem BioAssay, National Center for Advancing Translational Sciences (NCATS)
